Compounds with a hit are over-represented: about 6.5% of the library has one in this group of screens.
VACV Venus inh – qHTS for Stage-Specific Inhibitors of Vaccinia Orthopoxvirus: Venus Reporter Primary qHTS; Vaccinia virus Venus reporter expression, fluorescence; Potency, µM (titrated, usually from 36.5 µM), without a hit: at the top dose activity change, negative = inhibition, actives largely listed as inhibitors; 330,000 tested, 0.46% active; AID 720580, 2013; calls by dose curve; tested in A549 cells; also: potency is read from the fitted curve at half-maximal effect; nearly all actives have a fitted effect of over 30% in size
Marburg entry inh – qHTS for inhibitors of binding or entry into cells for Marburg Virus; Marburg virus pseudotyped entry inhibition, cell reporter; Potency, µM (top dose mostly 37.8 µM), inactives show at the highest dose activity change, negative = inhibition, actives largely listed as inhibitors; 300,000 tested, 1.8% active; AID 540276, 2011; calls by dose curve; tested in HEK293 cells; also: potency is read from the fitted curve at half-maximal effect
FMDV inh – High Throughput Screening for Foot and Mouth Disease Virus Antivirals | FMDV antiviral cell-based qHTS | Potency, µM (titrated, usually from 57.9 µM), for inactives: at the highest dose activity change, negative = inhibition, most hits filed as inhibitors | 410,000 tested, 1.2% active | AID 1159524, 2015; calls by dose curve; tested in HEK293T cells; also: read-out not given here; potency is read from the fitted curve at half-maximal effect; nearly all actives have a fitted effect of over 45% in size
Lassa entry inh – qHTS for Inhibitors of binding or entry into cells for Lassa Virus; Lassa virus pseudotype entry inhibition, cell reporter; Potency, µM (titrated, usually from 37.9 µM), without a hit: at the highest dose activity change, negative = inhibition, hits mostly inhibitors; 300,000 tested, 1.2% active; AID 540256, 2011; calls by dose curve; tested in HEK293 cells; also: potency is read from the fitted curve at half-maximal effect; nearly all actives have a fitted effect of over 50% in size
HCMV antiviral – qHTS Assay for inhibitors of the human cytomegalovirus (HCMV) | activity change, negative = inhibition, % at 57.5 µM | HFF cells, HCMV-luciferase reporter, 72 h; stronger effect = lower value | 410,000 tested, 4.5% active; in the data active = activity change below about -60%; inconclusive = no clear call, values can overlap the other calls; inactive = above about -39%
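Cell-based, HFFs, 1000 cells/well, 16 h 37C; cpds in DMSO + HCMV-luc, MOI 1 PFU/cell; 72 h 37C; OneGlo luminescence after 5 min RT; norm. to buffer vs Salinomycin 10uM.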
VACV mCherry inh – qHTS for Stage-Specific Inhibitors of Vaccinia Orthopoxvirus: mCherry Reporter Primary qHTS. AID 720579, 2013. 310,000 tested, 0.63% active. Potency, µM (highest dose often 36.5 µM), without a hit: at the top dose activity change, negative = inhibition, most hits filed as inhibitors. Vaccinia virus mCherry reporter infection, fluorescence; calls by dose curve; tested in A549 cells; also: potency is read from the fitted curve at half-maximal effect; nearly all actives have a fitted effect of over 35% in size
* hit, by the source's call; i = inactive; ? = inconclusive; . = not tested or not shown; [ ] = remark or other dose. % is scaled to controls: 0 for no effect and ±100 for the full control effect.

SMILES	VACV Venus inh	Marburg entry inh	FMDV inh	Lassa entry inh	HCMV antiviral	VACV mCherry inh
O=C(NCCCNc1ccnc2cc(Cl)ccc12)c1ccccc1F	.	.	-29%	.	-34	.
COC(=O)C[C@H]1c2ccccc2[C@@H]2C(=C[C@@H](C)[C@H]3C(=O)NC(=O)[C@H]32)N1C(=O)OC	.	3%[14.2 µM]	.	.	.	.
C=CCNC(=O)N1C2=NC(C(=O)OC)=C(C(=O)OC)[C@@H]3N(C)c4ccccc4[C@]23C[C@H]1CO	.	-31%[14.2 µM]	.	?	.	.
CC(C)[C@H](CO)Nc1nc(NCc2ccc(S(N)(=O)=O)cc2)c2ncn(C(C)C)c2n1	?	.	-29%	.	-96*	?
Cc1ccccc1Oc1nc2c(C)cccn2c(=O)c1/C=C(\C#N)C(=O)Nc1c(C)n(C)n(-c2ccccc2)c1=O	-8%	?	32µM*	?	77	i
CN1c2cc(Cl)ccc2-c2nc(SCC(=O)Nc3ccc(F)cc3F)ncc2S1(=O)=O	-30%	.	?	-7%[46.1 µM]	-63*	?
O=C(NCc1ccc2c(c1)CCN2C(=O)c1ccccc1)c1ccc(Br)o1	-16%	.	-27%	-28%[46.1 µM]	-12	-18%
N/C(=N\OC(=O)c1ccccc1)c1ccccn1	-5%	?	10µM*	?	0	i
CCCc1sc(N/N=C/c2ccccn2)nc1-c1ccc(F)cc1	?	?	.	?	.	11µM*
c1ccc(-c2c[n+]3c(n2-c2ccccc2)SCC3)cc1	-8%	?	?	11%[46.1 µM]	-36	-8%
Nc1nccc(/C=C/c2c(F)cccc2Cl)n1	-19%	-26%[46.1 µM]	0%	3%	-68*	-12%
CC1(C)CC[C@]2(C(=O)O[C@@H]3O[C@H](CO)[C@@H](O)[C@H](O)[C@H]3O)CC[C@]3(C)C(=CCC4[C@@]5(C)CC[C@H](O[C@@H]6O[C@H](C(=O)O)[C@@H](O[C@H]7OC[C@@H](O)[C@@H](O)[C@@H]7O)[C@H](O)[C@H]6O)C(C)(C)C5CC[C@]43C)[C@@H]2C1 (stereo partly specified)	-3%	.	-15%	.	28	i
COc1ccc([C@@H]2NC3=C(CCC3)[C@@]3(C#N)C(OC)(OC)N=C(N)[C@]23C#N)cc1	.	-6%	.	.	.	.
COc1ccc(O[C@H]2C=C[C@@H](c3ccccc3)O[C@H]2COC(=O)CCC(C)=NO[C@H](C)c2cn([C@@H]3COC[C@@H]3O)nn2)cc1	.	-3%[14.2 µM]	.	26%[14.3 µM]	.	.
COc1cc(Cl)c(C)cc1NC(=O)Cn1ncc2c3ccccc3n(Cc3ccccc3)c2c1=O	-2%	-21%[46.1 µM]	-1%	-11%[46.1 µM]	32	-8%
O=C1NC(=O)C2C3C=CC(C12)C1C(=O)NC(=O)C31 (stereo unspecified)	.	.	.	.	17	.
COc1ccc(OC)c2sc(N(CCCN(C)C)C(=O)CCS(=O)(=O)c3ccccc3)nc12	?	?	35µM*	-25%	16	?
Cc1ccc(/C=C2\C(=O)NC(=O)N(Cc3ccccc3Cl)C2=O)o1	.	.	32µM*	.	125	.
Cc1ccc(C23OCCN2CCn2nc4ccccc4c23)cc1 (stereo unspecified)	-3%	.	-15%	.	6	i
Cc1oc2c(cc(NS(=O)(=O)c3ccc4c5c(cccc35)C(=O)N4)c3ccccc32)c1C(=O)OC(C)C	.	-21%	3%	?	-5	.
Cc1ccc(S(=O)(=O)N2CCCc3cc(NC(=O)c4ccc(C(F)(F)F)cc4)ccc32)cc1	-16%	.	1%	?	7	-9%
COc1ccc(NC(=O)COc2ccccc2Cc2ccccc2)cc1S(N)(=O)=O	-29%	?	?	?	-73*	?
c1ccc(C(O[C@H]2CCCN(CCc3ccc4c(c3)OCO4)C2)c2ccccc2)cc1	.	.	-24%	.	.	.
CCOc1ccc(-n2c(SCc3ccc(C(=O)OC)o3)nc3c([nH]c4ccccc43)c2=O)cc1	-5%	.	-19%	0%[46.1 µM]	3	-20%
CCOC(=O)c1cc(C#N)c(N2CCN(C(=O)c3ccccc3)CC2)nc1C(F)(F)F	-11%	?	?	11µM*	-27	-14%
CC(=O)c1c(C)nc2ccccc2c1N	-14%	6%	-17%	?	-23	.
O=C(Nc1ccc(NC(=O)C2CC2)nc1)c1ccccn1	-16%	?	-21%	?	30	-18%

High-throughput results as filed in PubChem BioAssay.
